Laboratory results from PubChem BioAssay AID504913 (The Scripps Research Institute Molecular Screening Center, 2011).
Some of the results follow. Unmarked numbers belong to inactive results. No stated cut-off is given here; in the data, active means activation above about 18%; inactive means the rest.

Assay: OPRM1-OPRD1 heterodimerization promoters, counter-screen for HTR5A agonist project, cell-based, luminescence (AID 504913)
Conditions: U2OS counter-screen cells, complementation luminescence, 3 h; at 9.3 µM; stronger effect = higher value

Work on `CCCCCCCCCCCCn1ccc(=N)cc1` yielded an activation of 2.92%.
